Measurements as given in the supplement of paper PMC8726507.
A number with no mark means an inactive call.

These compounds were tested on Plasmodium falciparum NF54-HGL (transmission to Anopheles stephensi) (assay: percentage of barcode signal found in uninfected mosquitoes (transmission-blocking activity); higher = stronger blocking of transmission to mosquito, active = 80 or more). Settings: 10 µM; gametocyte preincubation time 24 h; readout time post-feed 8 days.
Experimental: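 The mixture was fed to Anopheles stephensi in 96-well plates as blood meals tagged with DNA-barcoded Asaia bacteria. Eight days later, mosquitoes were classed infected or uninfected by luminescence (mean + 5 SD of unfed controls). Barcodes were quantified by Luminex MagPlex-TAG in the pooled uninfected and infected Asaia cultures, background-corrected, and the score is % of barcode signal in uninfected mosquitoes = 100*Iu/(Iu+Ii).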
`CC1CCCCN1C(=O)NCCc1coc(-c2ccc(F)cc2)n1` (stereo not given) was tested, and the “percentage of barcode signal found in uninfected mosquitoes” value (from here on “percentage of barcode signal found”) was 42%.
With `O=C(Nc1nc(-c2ccccn2)cs1)c1cncn1-c1ccccc1` the “percentage of barcode signal found” value was 21.4%.
With `CC(=O)Nc1ccc(NC(=O)c2cc(-c3cc(Cl)ccc3O)[nH]n2)cc1` the “percentage of barcode signal found” value was 27.4%.
For `CC(C)(C)OC(=O)N1CCC(Cn2nc(-c3cnc4ccccc4c3)c3c(N)ncnc32)CC1`, the “percentage of barcode signal found” value was 24.4%.
With `O=C(NC1CCN(c2ccnc3ccccc23)C1)c1cccc(C(F)(F)F)c1` (stereo not given) the “percentage of barcode signal found” value was 71.6%.
With `CC(C)n1ncc2c(C(=O)NCC(c3cccs3)N3CCOCC3)cc(-c3ccccc3)nc21` (stereo not given) the “percentage of barcode signal found” value was 29.6%.
With `O=C1Nc2ccc(Br)cc2C12NCCc1c2[nH]c2ccccc12` (stereo not given) the “percentage of barcode signal found” value was 27.2%.
For `NCCCC(N)(C(=O)O)C(F)F` (stereo not given), the “percentage of barcode signal found” value was 37.7%.
In the case of `O=C(Nc1nnc(-c2ccc(Cl)s2)o1)c1ccc(Cl)s1`, the “percentage of barcode signal found” value was 0.515%.
For `CNC(=O)c1cc(S(=O)(=O)N2CCN(c3ccccn3)CC2)cs1`, the “percentage of barcode signal found” value was 37.8%.
`CC1=NN(c2nc3ccccc3s2)C(=O)C1Cc1cccc2ccccc12` (stereo not given) was tested, and the “percentage of barcode signal found” value was 0.165%.
`Cc1cccc(Cn2ccc(NC(=O)c3ccc4c(c3)OCO4)n2)c1` was tested, and the “percentage of barcode signal found” value was 42.9%.
`NCC(=O)N1CCn2c(nc(-c3ccccc3)c2Nc2ccc3c(c2)OCO3)C1` was tested, and the “percentage of barcode signal found” value was 80.9% (active).
In the case of `Cc1nc(-c2ccccn2)nc(NCCc2ccc(S(C)(=O)=O)cc2)c1Cl`, the “percentage of barcode signal found” value was 67%.
In the case of `O=C(NCCc1c[nH]c2ccccc12)c1cc2ccccc2oc1=O`, the “percentage of barcode signal found” value was -1.49%.
`CC(C)C(NC(=O)Cc1cccc2ccccc12)C(=O)Nc1cccc(C#N)c1` (stereo not given) was tested, and the “percentage of barcode signal found” value was 53.4%.
With `FC(F)(F)c1cnc(Sc2nnc(-c3ccncc3)o2)c(Cl)c1` the “percentage of barcode signal found” value was 68.8%.
With `O=S(=O)(c1ccc(Cl)cc1)N1CCN(C(=S)NCc2ccco2)CC1` the “percentage of barcode signal found” value was 29.2%.
In the case of `COc1cccc(OCC(=O)c2ccc(Br)cc2)c1`, the “percentage of barcode signal found” value was 13.7%.
`CCCn1nnc(NC(=O)COc2ccc(C3CCCCC3)cc2)n1` was tested, and the “percentage of barcode signal found” value was 3.33%.
`O[C@@H](c1cc(C(F)(F)F)nc2c(C(F)(F)F)cccc12)[C@H]1CCCCN1` was tested, and the “percentage of barcode signal found” value was 43.2%.
With `O=C(NC1=NCCS1)c1sc2cc(F)ccc2c1Cl` the “percentage of barcode signal found” value was 5.7%.
With `COc1cc(NC(C)CCCN)c2ncccc2c1` (stereo not given) the “percentage of barcode signal found” value was 48.2%.
`CNC(=O)c1nn(C)c2c1C(C)(C)Cc1cnc(Nc3ccc(N4CCN(C)CC4)cc3)nc1-2` was tested, and the “percentage of barcode signal found” value was 64%.
With `Nc1ncnc2[nH]nc(Cc3cccc4ccccc34)c12` the “percentage of barcode signal found” value was 67.8%.
In the case of `CC(C)(C)C1CCC(CC2=C(O)C(=O)c3ccccc3C2=O)CC1` (stereo not given), the “percentage of barcode signal found” value was 83.7% (active).

Same assay, conditions: 20 µM; gametocyte preincubation time 24 h; readout time post-feed 8 days
`COc1cccc(OC)c1C(=O)Nc1ccc(Cl)c(-c2nc3ccccc3s2)c1` was tested, and the “percentage of barcode signal found” value was 13.2%.
In the case of `FC(F)(F)c1cc(NCCc2ccccc2)nc(-c2ccccn2)n1`, the “percentage of barcode signal found” value was 62.2%.
In the case of `Cn1c(=O)c2c(S(C)(=O)=O)snc2n(C)c1=O`, the “percentage of barcode signal found” value was 21.4%.
`CCCCCCCCCCCCCCCCOP(=O)([O-])OCC[N+](C)(C)C` was tested, and the “percentage of barcode signal found” value was -0.352%.
With `CCCCOC(=O)Nc1cc2nc(C3CCCCC3)[nH]c2cc1N1CCCC1` the “percentage of barcode signal found” value was 33.9%.
In the case of `O=C(Nc1ccccc1)c1ccc(-c2cc3ccncc3cc2OC2CCNCC2)s1`, the “percentage of barcode signal found” value was 82.7% (active).
With `CN1CCN(c2nccc3[nH]c(-c4cccc(F)c4)cc23)CC1` the “percentage of barcode signal found” value was -0.815%.
`Cc1[nH]c2cc(F)cc(F)c2c(=O)c1-c1ccc(Oc2ccc(OC(F)(F)F)cc2)cc1` was tested, and the “percentage of barcode signal found” value was 78.3%.
For `CC(=O)NCC1CN(c2ccc(-c3ccc(CNCc4cn[nH]n4)cc3)c(F)c2)C(=O)O1` (stereo not given), the “percentage of barcode signal found” value was 9.84%.
In the case of `NC(=O)c1cc(-c2ccsc2)ccc1OCCOc1ccccc1`, the “percentage of barcode signal found” value was 12.1%.
`COc1ccc(-c2nn(C(C)C)c3ncnc(N)c23)cc1OC` was tested, and the “percentage of barcode signal found” value was 95.5% (active).
With `c1cc(C2=NCCN2)cc(-c2cc(-c3ccc(C4=NCCN4)cc3)no2)c1` the “percentage of barcode signal found” value was 50%.
For `CC(C)(CN)c1nc(-c2ccc(Cl)c(O)c2)c(-c2ccnc(N)n2)[nH]1`, the “percentage of barcode signal found” value was 80.9% (active).
With `CC(C)(C)n1nc(Cc2cccc3ccccc23)c2c(N)ncnc21` the “percentage of barcode signal found” value was 0.0299%.
